Experimental data from PubChem BioAssay.
The source made the active and inactive calls.

Columns and labels:
[1] = anti-His antibody binders, primary screen, artefact control for SMM control protein annotation, biochemical, small-molecule microarray, 635 nm fluorescence (AID 1128); settings: anti-His Alexa647 antibody binding, higher = more signal;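 also: score merges feature fluorescence with signal-to-noise for each printed compound spot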
[2] = tested on: Human papillomavirus type 1a E7 protein (residues 1-88); assay: HPV1a E7 small-molecule binders, primary screen, biochemical, small-molecule microarray, residues 1-88, 635 nm (AID 1129); settings: small-molecule microarray binding, fluorescence 635 nm; higher = more signal
[3] = target: Focal adhesion kinase 1 (Homo sapiens) (UniProt Q05397); assay: small-molecule microarray binders of FAK, primary screen, biochemical, 635/667 nm fluorescence, BSA, DTT (AID 1130); settings: PTK2 binding, 635 nm fluorescence, higher = more signal;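 also: composite of spot emission at 667 nm and signal to noise over triplicate slides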
[4] = tested on: Fibrinogen (Alexa647-labelled); assay: fibrinogen binders on compound microarrays, profiling panel, artefact control for SMM control-protein annotation, biochemical, small-molecule microarray, 635/667 nm fluorescence (AID 1131); settings: fibrinogen-A647 binding fluorescence, higher = more signal;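 also: z-score merges 667 nm fluorescence with per-spot signal-to-noise over triplicate slides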
[5] = target: Follistatin (Homo sapiens) (UniProt P19883); assay: follistatin binders on small-molecule microarrays, primary screen, biochemical, small-molecule microarray, 635/667 nm fluorescence (AID 1132); settings: FST binding, 635 nm fluorescence, higher = more signal
[6] = target: Fibroblast growth factor 2 (Homo sapiens) (UniProt P09038); assay: FGF2 binders on small-molecule microarrays, primary screen, biochemical, small-molecule microarray, 635/667 nm fluorescence (AID 1133); settings: small-molecule microarray binding, FGF2, fluorescence 635/667; higher = more signal
[7] = mitochondrial membrane potential change in A549 cells, profiling panel, cell-based, JC-1 fluorescence, basal, 24 h, 100 nL (AID 1138); settings: higher = more signal;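 also: A549 lung adenocarcinoma cells under basal conditions with no added stimulus; test concentration not given here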
Lefty1 = Lefty1 binders on small-molecule microarrays, primary screen, biochemical, small-molecule microarray, 635/667 nm fluorescence (AID 1139); settings: small-molecule microarray binding, fluorescence 635/667; higher = more signal
[8] = tested on: wheat germ agglutinin (Triticum aestivum), Alexa647-labelled; assay: wheat germ agglutinin binders on compound microarrays, profiling panel, artefact control for SMM control-protein annotation, biochemical, small-molecule microarray, 635/667 nm fluorescence (AID 1140); settings: WGA-A647 binding, 635 nm fluorescence, higher = more signal;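 also: score merges 667 nm feature emission with signal to noise over triplicate slides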
[9] = target: Luciferin 4-monooxygenase (Photinus pyralis) (UniProt P08659); assay: firefly luciferase enzyme inhibitors, primary screen, biochemical, luminescence, purified enzyme, 2006 set (AID 1141); settings: SteadyGlo luminescence, 30 min, higher = more signal, called active from +8 up or from −8 down;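 also: cell-free assay with purified firefly luciferase at 100 ng per well in PBS; test concentration not given here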
Sequence of Luciferin 4-monooxygenase (Photinus pyralis) (P08659 whole entry, looked up): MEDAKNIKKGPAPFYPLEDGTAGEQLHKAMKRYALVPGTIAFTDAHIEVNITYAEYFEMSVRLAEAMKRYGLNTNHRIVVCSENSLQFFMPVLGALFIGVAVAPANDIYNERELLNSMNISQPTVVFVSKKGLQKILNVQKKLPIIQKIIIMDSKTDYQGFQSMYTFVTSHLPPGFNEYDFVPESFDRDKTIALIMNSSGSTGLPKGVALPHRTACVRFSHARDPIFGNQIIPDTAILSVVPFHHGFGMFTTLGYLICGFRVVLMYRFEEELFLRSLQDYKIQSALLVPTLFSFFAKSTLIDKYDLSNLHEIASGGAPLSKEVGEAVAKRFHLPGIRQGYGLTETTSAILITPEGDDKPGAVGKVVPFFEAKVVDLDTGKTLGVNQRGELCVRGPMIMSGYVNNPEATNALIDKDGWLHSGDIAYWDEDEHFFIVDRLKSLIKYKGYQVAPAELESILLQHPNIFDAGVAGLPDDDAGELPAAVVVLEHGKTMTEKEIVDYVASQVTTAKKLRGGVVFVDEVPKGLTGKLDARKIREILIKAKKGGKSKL

Sequence of Fibroblast growth factor 2 (Homo sapiens) (P09038 whole entry, looked up): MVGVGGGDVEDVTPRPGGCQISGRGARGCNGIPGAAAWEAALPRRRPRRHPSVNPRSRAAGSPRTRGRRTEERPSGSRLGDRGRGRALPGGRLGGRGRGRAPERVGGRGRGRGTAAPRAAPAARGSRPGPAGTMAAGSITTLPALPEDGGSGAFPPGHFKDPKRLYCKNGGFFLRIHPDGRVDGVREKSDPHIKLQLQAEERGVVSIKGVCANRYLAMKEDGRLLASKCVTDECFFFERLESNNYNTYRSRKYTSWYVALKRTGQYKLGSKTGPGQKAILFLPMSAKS
Sequence of Focal adhesion kinase 1 (Homo sapiens) (Q05397 whole entry, looked up): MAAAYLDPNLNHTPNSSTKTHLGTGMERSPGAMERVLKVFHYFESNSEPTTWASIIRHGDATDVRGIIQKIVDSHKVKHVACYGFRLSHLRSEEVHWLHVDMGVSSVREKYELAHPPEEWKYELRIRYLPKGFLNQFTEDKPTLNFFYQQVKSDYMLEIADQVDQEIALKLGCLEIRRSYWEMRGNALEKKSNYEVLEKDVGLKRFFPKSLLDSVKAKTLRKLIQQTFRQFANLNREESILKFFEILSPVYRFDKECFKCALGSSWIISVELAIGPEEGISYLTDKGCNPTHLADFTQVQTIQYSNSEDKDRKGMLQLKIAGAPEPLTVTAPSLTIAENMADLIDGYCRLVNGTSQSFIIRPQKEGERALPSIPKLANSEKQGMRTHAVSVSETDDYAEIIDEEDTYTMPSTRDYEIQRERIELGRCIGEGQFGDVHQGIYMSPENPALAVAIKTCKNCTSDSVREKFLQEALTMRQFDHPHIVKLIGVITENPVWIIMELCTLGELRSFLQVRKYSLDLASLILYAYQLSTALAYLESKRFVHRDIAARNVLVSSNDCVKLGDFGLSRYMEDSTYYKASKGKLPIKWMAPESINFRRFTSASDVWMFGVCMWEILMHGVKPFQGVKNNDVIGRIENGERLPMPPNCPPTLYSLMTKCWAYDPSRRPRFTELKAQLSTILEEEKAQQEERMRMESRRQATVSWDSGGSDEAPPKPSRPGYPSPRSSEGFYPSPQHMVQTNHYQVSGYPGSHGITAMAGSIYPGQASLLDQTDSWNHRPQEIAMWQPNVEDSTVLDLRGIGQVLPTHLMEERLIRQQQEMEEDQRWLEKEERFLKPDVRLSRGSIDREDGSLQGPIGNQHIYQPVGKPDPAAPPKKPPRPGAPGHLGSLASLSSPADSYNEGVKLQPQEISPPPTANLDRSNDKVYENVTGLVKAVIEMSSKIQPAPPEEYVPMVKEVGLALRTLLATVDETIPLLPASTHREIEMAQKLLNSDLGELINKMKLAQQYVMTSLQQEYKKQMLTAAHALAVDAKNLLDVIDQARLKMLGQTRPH
Sequence of Follistatin (Homo sapiens) (P19883 whole entry, looked up): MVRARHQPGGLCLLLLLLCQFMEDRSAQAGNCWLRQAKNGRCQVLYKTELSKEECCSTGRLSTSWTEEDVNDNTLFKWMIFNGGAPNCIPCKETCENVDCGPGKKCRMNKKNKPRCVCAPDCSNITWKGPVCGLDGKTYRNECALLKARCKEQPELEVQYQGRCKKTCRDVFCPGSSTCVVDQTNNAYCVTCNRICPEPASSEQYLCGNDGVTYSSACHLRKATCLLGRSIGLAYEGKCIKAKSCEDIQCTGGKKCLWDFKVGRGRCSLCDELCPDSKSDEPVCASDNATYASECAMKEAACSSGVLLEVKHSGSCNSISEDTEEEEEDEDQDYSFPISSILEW

| Compound | composite z-score [1] | composite z-score [2] | composite z-score [3] | composite z-score [4] | composite z-score [5] | composite z-score [6] | z-score [7] | composite z-score (Lefty1) | composite z-score [8] | z-score [9] |
| --- | --- | --- | --- | --- | --- | --- | --- | --- | --- | --- |
| CCc1cccc(NC(=O)O[C@H]2[C@H](OC(=O)Nc3ccccc3)[C@@H](OC(=O)Nc3ccccc3)[C@@H](OC)O[C@@H]2CO)c1 | 0.51 | 1.29 | 0.497 | 0.978 | 1.4 | 0.786 | -1.47 | 0.937 | 0.966 | 0.846 (inactive) |
| CC(C)=C1C(=O)C(c2ccccc2)=C2CN3C(=O)N(CCc4ccccc4)C(=O)[C@]3(Cc3ccccc3)[C@H]21 | 1.39 | -0.992 | 0.521 | -0.358 | -1.04 | -0.77 | 1.45 | -0.961 | -0.112 | 0.451 (inactive) |
| C=CC[C@]1(C(=O)NCC(O)CO)N=C(c2ccc(OCCCO)cc2)O[C@H]1c1ccccc1 (stereo not given in full) | 0.307 | 0.904 | 0.12 | 0.106 | -0.307 | -0.651 | 0.985 | -1.51 | 0.587 | -0.428 (inactive) |
| C=CCc1cccc([C@H]2N[C@H](C(=O)O)CC[C@@H]2C)c1 | 0.7 | 0.297 | 1.34 | 0.172 | 0.648 | 0.972 | 0.809 | 0.825 | -0.173 | -0.42 (inactive) |
| CO[C@H]1O[C@H](CO)[C@@H](OC(=O)Nc2ccc3c(c2)OCO3)[C@H](OC(=O)Nc2ccccc2)[C@@H]1OC(=O)Nc1ccccc1 | 1.79 | 1.22 | 1.02 | 0.968 | 1.41 | 1.83 | 0.187 | 0.823 | 0.497 | -0.899 (inactive) |
| C=CCC(OC(C)=O)[C@@H]1[C@@H](N(Cc2cccc3ccccc23)C(=O)Cc2ccc(F)cc2)c2cc(OCCCO)ccc2N1C(=O)Cc1ccc2ccccc2c1 (stereo not given in full) | -0.404 | -0.329 | 0.317 | -0.175 | 0.0802 | -0.391 | 0.331 | -0.258 | 0.191 | 0.693 (inactive) |
| COc1ccc([Si](C)(C)[C@@H]2[C@@H](CCO)O[C@]3(C(=O)N(Cc4ccc(NC(=O)[C@H](C)O)cc4)c4ccccc43)[C@H]2C)cc1 | 1.79 | 1.06 | 0.293 | 0.94 | 0.403 | 0.137 | -1.61 | 0.215 | 0.852 | -0.546 (inactive) |
| C=C(CCCC)/C(=C/C[C@H](OC(=O)c1ccncc1)c1cccc(OCCO)c1)c1cc(C(=O)OC)ccc1OC | 1.06 | 0.492 | -0.0622 | 0.723 | 0.852 | 1.59 | 0.397 | 1.17 | 0.311 | 0.34 (inactive) |
| O=C(CS)NCCCCCNC(=O)[C@H]1C[C@H]2C(=O)N[C@@H](Cc3ccccc3)C(=O)N2[C@H]1c1ccc(O)cc1 | 1.58 | 1.06 | 0.485 | 0.948 | 1.43 | 1.14 | -0.586 | 0.854 | 1.21 | -2.91 (inactive) |
| C=CCN1C(=O)[C@@]2(Cc3ccccc3)N=C(c3ccc(OCCCO)cc3)O[C@H]2c2ccccc21 | 1.69 | 1.23 | 0.665 | 0.578 | 1.39 | 1.08 | -0.993 | 0.398 | 0.648 | -5.51 (inactive) |
| Cc1ccccc1C(O)C1C=CC2C(=O)N(c3ccccc3)C(=O)C2N1Nc1ccc(C#N)cc1 (stereo not given) | 2.68 | 1.21 | 0.842 | 0.523 | 0.683 | 0.302 | -0.638 | 0.0979 | 1 | -1.33 (inactive) |
| COc1ccc(CCN2C(=O)[C@@]3(c4ccc([N+](=O)[O-])cc4)CC(=O)N(CC45CC6CC(CC(C6)C4)C5)[C@@H]3c3ccc(CO)cc32)cc1 | 0.286 | 0.415 | 0.38 | 0.138 | 0.572 | -0.0451 | 1.15 | -0.531 | -0.0366 | -0.736 (inactive) |
| CCOC(=O)C1=CC[C@@H](c2ccc(-c3ccc(OCc4ccccc4)cc3)c(OC)c2)N(S(=O)(=O)c2ccc(C)cc2)[C@H]1c1ccccc1 | 1.07 | 1.2 | -0.0822 | 0.978 | 1.2 | 0.275 | 1.63 | 0.329 | 1.05 | -3.26 (inactive) |
| COC(=O)[C@H]1[C@@H]2COc3ccccc3[C@H]2N[C@H]1C(=O)OC | -0.0432 | 0.0902 | 0.404 | 0.428 | 0.214 | 0.446 | 0.603 | 0.171 | 0.274 | -1.37 (inactive) |
| O=C1O[C@H](c2ccccc2)[C@H](c2ccccc2)N2[C@H]1[C@@H](C(=O)NC[C@H](O)c1ccccc1)[C@]1(C(=O)Nc3ccc(C#CC4=CCCCC4)cc31)[C@H]2c1ccc(OCCO)cc1 | 0.879 | 1.19 | 0.73 | 0.874 | 1.2 | 0.527 | -1.76 | 1.26 | 0.944 | -1.4 (inactive) |
